RMI FANCM FP: disruptors of RMI1/RMI2 association with MM2 peptide – biochemical, fluorescence polarization, human, primary screen. RMI core complex with F-MM2 peptide; stronger effect = lower value. 0.58% of 70,000 active. AID 1159607, 2016. RMI core complex (RMI1/RMI2) binding to FANCM MM2 peptide, human. FP signal (polarization) at 33 µM; in the data active = FP signal below about 40
The depositor's hits bear a star; ! = not active in a repeat. The full list was thinned out, with hits kept by preference.

SMILES	RMI FANCM FP
CCN(CC)c1ccc(C=Nc2sc3c(c2C#N)CCCC3)c(O)c1	18*
CCCN1CCCc2cc(CCNC(=O)COc3ccccc3F)ccc21	63
COc1ccc(C(=O)CSc2nc(-c3ccccc3C)ns2)cc1	65
COc1ccccc1N1CCN(S(=O)(=O)c2ccc(Oc3ccccc3C)cc2)CC1	78
COc1ccc(C(=O)NC(=O)Nc2cccc(C)n2)cc1	73
COc1ccc(Cl)cc1C(=O)NNc1cc(=O)n(C)c(=O)n1C	58
CSc1ccc(Oc2ccc(N)cn2)cc1	56
CCCN1CCCc2cc(CCNS(=O)(=O)c3ccc(CC)cc3)ccc21	150
COC(=O)c1ccc2nc(NC(=O)c3ccnn3C)sc2c1	66
CS(=O)(=O)c1cc2ccccc2oc1=O	57
CC1(C)CC2C1CCC1(C)OC1CCC2(C)O (centres undefined)	67
COc1ccc(C)cc1S(=O)(=O)NCCc1csc(-c2ccc(C(F)(F)F)cc2)n1	54
O=[N+]([O-])c1ccccc1-c1ccc(-c2nnc(-c3ccco3)o2)o1	25*
O=C(CCN1C(=O)/C(=C\c2ccccc2F)SC1=S)N1CCN(c2ccccc2)CC1	59
COC(=O)c1ccc2c(c1)C(=O)/C(=C/c1ccccc1F)O2	14*
O=c1ccc2cc(O)c(O)cc2o1	41
O=C1c2cccc3cc([N+](=O)[O-])cc(c23)C(=O)N1CCCN1CCOCC1	17*
O=S(=O)(N=Cc1cc(Br)ccc1O)c1ccccc1	21*
Cc1ccc(-n2ncc3c(=O)n(Cc4ccc(Br)cc4)cnc32)c(C)c1	68
CCN1CCCc2cc(CCNC(=O)C(=O)NCCN3CCOCC3)ccc21	69
COc1ccc(NC(=O)C(C)Sc2ncc(-c3cccc(Br)c3)o2)cc1 (centres undefined)	77
O=C(CCC1CCCC1)Nc1cccc(-c2cn3cccnc3n2)c1	61
COc1cc(O)c2c(c1)C(=O)c1cc(C)cc(O)c1C2=O	55
Cc1ccc(OCCN2CCN(c3c4c(c(C#N)c5nc6ccccc6n35)CCCC4)CC2)cc1	62
FC(F)(F)c1c[nH]c(=S)c(C(F)(F)F)c1	55
SMILES	RMI FANCM FP
O=C(O)C1=CC(=C(c2ccc(O)c(C(=O)O)c2)c2ccc(O)c(C(=O)O)c2)C=CC1=O	-9*
COC(=O)N1CCc2c(sc(NC(=O)c3cccs3)c2-c2nc3ccccc3s2)C1	76
CN(C)S(=O)(=O)c1ccc(C(=O)Oc2ccc3nc(N4CCN(c5ccccc5)CC4)sc3c2)cc1	70
Cc1ccc2oc(C(=O)NCc3cccs3)cc2n1	64
COc1ccc(-c2cc(-c3ccc(C)c(C)c3)nc(SCC(=O)NCc3ccc4c(c3)OCO4)c2C#N)cc1OC	104
C(=C\c1ccccc1)/CN1CCN(C(c2ccccc2)c2ccccc2)CC1	54
COc1ccc(CN2CCN(C(c3ccc(F)cc3)c3ccc(F)cc3)CC2)c(OC)c1OC	65

Source: PubChem (Small Molecule Screening Facility, UW Madison)
